This passage reports growth results from PubChem BioAssay (NCI).

The panel holds about 83,000 compounds, 20% with a hit somewhere; the sample as a whole holds those more often.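 Growth was measured after 48 h exposure to one concentration of compound in 96-well plates. Values under 10 count as active.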 Unmarked numbers belong to inactive results. Calls of active or inactive are those of the source.

Some test systems named below: NCI-H23 lung; NCI-H226 lung; NCI-H322M lung; HOP-62 NSCLC; NCI-H460 lung; HOP-92 NSCLC; NCI-H522 lung; A549/ATCC NSCLC; 786-0 renal; COLO 205 colon; DU-145 prostate; K-562 leukemia; MALME-3M melanoma; MDA-MB-231 breast; RXF 393 renal; SF-268 CNS; SF-295 CNS; SF-539 CNS; M14 melanoma; UACC-257 melanoma.
Common to all, as to experiment: NCI-60 one-dose screen, 48 h (100 = growth as untreated, 0 = no growth, -100 = all killed)
Holding throughout (details): 10 µM unless noted

In the case of `[2H]C1([2H])[C@H](C)O[C@H](C)C([2H])([2H])N1c1ccc(NC(=O)c2cccc(-c3ccc(OC(F)(F)F)cc3)c2C)cn1`, the growth was 58.5% in the assay with NCI-H23 lung; 58.7% with NCI-H226 lung; 83.4% in the assay with NCI-H322M lung; 77.7% in the assay on HOP-62 NSCLC; 85.1% in the assay on NCI-H460 lung; 8.86% (active) with HOP-92 NSCLC. The growth was 44.7% in the assay on NCI-H522 lung; 68.9% in the assay with A549/ATCC NSCLC; 74.1% with 786-0 renal; 81.6% in the assay on COLO 205 colon; 80.1% in the assay on DU-145 prostate; 38.2% with K-562 leukemia. The growth in the assay on MALME-3M melanoma was 68.2%; with MDA-MB-231 breast, 74.9%; in the assay with RXF 393 renal, 90%; in the assay on SF-268 CNS it was 71.6%; in the assay on SF-295 CNS, 73.3%; in the assay with SF-539 CNS, 81.6%. Also, the growth in the assay with M14 melanoma is 77%.
In the case of `CCN1CCN(c2nc(C)cc(N(CCCNc3ccnc4cc(Cl)ccc34)Cc3ccc4c(c3)OCO4)n2)CC1`, the growth in the assay with NCI-H23 lung is 46%; in the assay with NCI-H226 lung it was 61%; in the assay with NCI-H322M lung, -11.1% (active); in the assay on HOP-62 NSCLC it was -42.1% (active); in the assay on NCI-H460 lung it was -6.13% (active); in the assay with HOP-92 NSCLC, -33.9% (active). The growth in the assay with NCI-H522 lung is -43.1% (active); in the assay with A549/ATCC NSCLC it was 5.33% (active); with 786-0 renal, -85.8% (active); in the assay with COLO 205 colon it was -78.6% (active); with DU-145 prostate, 25%; in the assay with K-562 leukemia it was -10.5% (active). Further, the growth was -81.9% (active) in the assay with MALME-3M melanoma; -32.8% (active) with MDA-MB-231 breast; -73.4% (active) in the assay with RXF 393 renal; -6.06% (active) with SF-268 CNS; -76.1% (active) in the assay on SF-295 CNS; -86.1% (active) in the assay with SF-539 CNS. The growth with M14 melanoma is -87.9% (active).
On to `CN1CC[C@@H](c2c(O)cc(O)c3c(=O)cc(-c4ccccc4Cl)oc23)[C@@H]1CO`, for which the growth in the assay with NCI-H23 lung is -26.5% (active); with NCI-H226 lung, 7.7% (active); in the assay with NCI-H322M lung it was -1.67% (active); with HOP-62 NSCLC, -21.2% (active); with NCI-H460 lung it was 4.14% (active); in the assay with HOP-92 NSCLC, -2.24% (active). In addition, the growth in the assay on NCI-H522 lung is -13.8% (active); with A549/ATCC NSCLC it was 4.56% (active); in the assay with 786-0 renal it was 4.31% (active); in the assay on COLO 205 colon, -64.5% (active); with DU-145 prostate, 10.7%; in the assay with K-562 leukemia, 4.81% (active). For the same compound, the growth with MALME-3M melanoma was -46.8% (active); with MDA-MB-231 breast it was 6.99% (active); with RXF 393 renal, -62.8% (active); in the assay on SF-268 CNS, 3.32% (active); in the assay with SF-295 CNS, 3.04% (active); in the assay on SF-539 CNS, -33.3% (active). The values for the growth in the assay with UACC-257 melanoma and in the assay with M14 melanoma were -25.8% (active) and -35.4% (active), respectively.
As to `Cc1cc2c(-c3nc4ccccn4c3Nc3cccc4ccccc34)c(O)c(O)cc2c(O)c1-c1c(C)cc2c(-c3nc4ccccn4c3Nc3cccc4ccccc34)c(O)c(O)cc2c1O`, the growth with NCI-H23 lung was 12.4%; in the assay on NCI-H226 lung it was 46.6%; in the assay with NCI-H322M lung, 59.4%; in the assay with HOP-62 NSCLC, 37.9%; in the assay with NCI-H460 lung, 3.9% (active); in the assay with HOP-92 NSCLC it was 9.86% (active). For the same compound, the growth with NCI-H522 lung is 32%; in the assay on A549/ATCC NSCLC it was 16.1%; in the assay with 786-0 renal it was 68%; in the assay with COLO 205 colon, 28%; in the assay on DU-145 prostate it was 31.4%; in the assay with K-562 leukemia, 15.2%. Moreover, the growth with MALME-3M melanoma was 10.8%; in the assay on MDA-MB-231 breast, 23.3%; with RXF 393 renal, 39.6%; in the assay with SF-268 CNS, 30.9%; with SF-295 CNS, 13.1%; in the assay with SF-539 CNS, 20.4%. The growth with M14 melanoma is 27.2%.
Consider `CN(C)CCn1c(=O)c2c3cc4c(cc3n(CCN(C)C)c2c2ccc(Cl)cc21)OCO4`, for which the growth with NCI-H23 lung is 36.9%; in the assay on NCI-H226 lung, 55%; in the assay on NCI-H322M lung it was 49.1%; in the assay on HOP-62 NSCLC it was 26.3%; in the assay with NCI-H460 lung it was 12.7%; in the assay with HOP-92 NSCLC, 65.9%. In addition, the growth in the assay on NCI-H522 lung is 44.5%; in the assay on A549/ATCC NSCLC, 31.7%; with 786-0 renal, 61.1%; in the assay on COLO 205 colon, 27%; with DU-145 prostate, 60.6%; in the assay with K-562 leukemia, -17.8% (active). The growth was 78.7% in the assay with MALME-3M melanoma; 31.6% in the assay on MDA-MB-231 breast; 57.9% in the assay on RXF 393 renal; 32% with SF-268 CNS; 32.5% in the assay with SF-295 CNS; 69.9% with SF-539 CNS. Moreover, the growth in the assay with UACC-257 melanoma was 71.6%; in the assay on M14 melanoma, 50.5%.
With `Cc1cc(C)n(CC(=O)Nc2ccc(-c3nc4ccccc4s3)cc2)n1`, the growth with NCI-H23 lung is 93.8%; in the assay with NCI-H226 lung, 100%; in the assay with NCI-H322M lung, 99.9%; in the assay on HOP-62 NSCLC, 105%; with NCI-H460 lung it was 102%; in the assay on HOP-92 NSCLC, 97.7%. For the same compound, the growth with NCI-H522 lung is 103%; in the assay with A549/ATCC NSCLC it was 94.7%; with 786-0 renal, 106%; with COLO 205 colon, 112%; in the assay with DU-145 prostate it was 103%; in the assay with K-562 leukemia, 100%. The growth in the assay with MALME-3M melanoma was 108%; in the assay with MDA-MB-231 breast it was 108%; in the assay on RXF 393 renal it was 129%; in the assay on SF-268 CNS it was 100%; in the assay on SF-295 CNS, 103%; in the assay with SF-539 CNS it was 98.6%. Further, the growth in the assay with UACC-257 melanoma was 107%; with M14 melanoma it was 111%.
On to `COc1ccc(F)c(F)c1C(=O)c1cnc(NC2CCN(S(C)(=O)=O)CC2)nc1N`, for which the growth was -36.5% (active) in the assay on NCI-H23 lung; 3.23% (active) in the assay with NCI-H226 lung; 2.76% (active) with NCI-H322M lung; -24.7% (active) with HOP-62 NSCLC; 3.3% (active) in the assay with NCI-H460 lung; -8.59% (active) in the assay with HOP-92 NSCLC. For the same compound, the growth is -29.5% (active) in the assay on NCI-H522 lung; 3.28% (active) in the assay on A549/ATCC NSCLC; 14.4% in the assay on 786-0 renal; -79.7% (active) with COLO 205 colon; 10.3% in the assay with DU-145 prostate; 5.89% (active) in the assay on K-562 leukemia. Also, the growth in the assay with MALME-3M melanoma is -28.3% (active); in the assay with MDA-MB-231 breast, 2.97% (active); in the assay on RXF 393 renal, -62% (active); in the assay on SF-268 CNS, 6.42% (active); in the assay with SF-295 CNS, 8.69% (active); in the assay on SF-539 CNS it was -33.8% (active). The growth is -28% (active) in the assay on UACC-257 melanoma and -23.6% (active) in the assay with M14 melanoma.
With `c1ccc2c(c1)CCN(NCCN1CCCC1)C2`, the growth in the assay with NCI-H23 lung is 86.7%; with NCI-H226 lung, 88.8%; in the assay with NCI-H322M lung, 98.2%; in the assay with HOP-62 NSCLC it was 75.4%; in the assay with NCI-H460 lung, 107%; in the assay on HOP-92 NSCLC, 80.4%. The growth was 91.3% in the assay on NCI-H522 lung; 85.5% with A549/ATCC NSCLC; 101% with 786-0 renal; 91.8% in the assay on COLO 205 colon; 110% with DU-145 prostate; 92.2% in the assay on K-562 leukemia. In addition, the growth in the assay with MALME-3M melanoma is 101%; in the assay with MDA-MB-231 breast it was 87%; in the assay on RXF 393 renal it was 99.9%; in the assay on SF-268 CNS it was 96.6%; in the assay with SF-295 CNS it was 98%; in the assay with SF-539 CNS, 97.7%. Further, the growth with M14 melanoma was 93%.
